# Measured values from PubChem BioAssay.
# Active and inactive are the calls of the source.
# Columns and labels:
# [1] = system: PRMT1 (protein arginine N-methyltransferase 1); test: PRMT1 binders on small-molecule microarrays, primary screen, biochemical, small-molecule microarray, 635 nm fluorescence (AID 1088); details: small-molecule microarray binding, higher = more signal;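 also: binding of Prmt1 protein to compounds spotted on small-molecule microarray slides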
# [2] = yeast growth modulation, basal conditions, primary screen, YJM789 clinical isolate, OD600, 24 h (AID 1089);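 also: growth of clinical yeast isolate S. cerevisiae YJM 789 seeded 1000 cells per well; test concentration not given here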; details: S. cerevisiae YJM789 growth, higher = more signal, called active from +8 up or from −8 down
# [3] = fission yeast growth modulation, primary screen, strain 972, OD600, 24 h, no modulator (AID 1090);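 also: basal condition with compound alone and no growth modifier present; test concentration not given here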; details: S. pombe 972 growth, higher = more signal, called active from +8 up or from −8 down
# [4] = S. cerevisiae growth modulation with rapamycin, primary screen, strain BY4716, OD600, 96 h (AID 1091); details: higher = more signal, called active from +8 up or from −8 down; also: test concentration not given here
# [5] = molecular target: Torsin-1A-interacting protein 2 (Homo sapiens) (UniProt Q8NFQ8); test: LULL1 binders on small-molecule microarray, primary screen, cell lysate, human LULL1 lysate, 635/667 nm fluorescence (AID 1092); details: hLULL1 lysate binding, 635 nm fluorescence, higher = more signal;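 also: probe is lysate of COS7 cells overexpressing human LULL1; score merges per-feature 667 nm fluorescence with signal-to-noise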
# [6] = E. coli growth modulation, two-sided OD650, primary screen, E. coli filamentation project, strain DRC41, 24 h (AID 1093); details: OD650, 24 h, higher = more signal, called active from +8 up or from −8 down;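 also: MC1000 strain lacking acrAB efflux and sulA so SOS filamentation is blocked; test concentration not given here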
# [7] = small-molecule microarray binders of probe aLefty2, primary screen, biochemical, biotinylated probe, 635/667 nm fluorescence (AID 1094); details: higher = more signal;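 also: score merges spot fluorescence near 667 nm with spot signal-to-noise ratio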
# [8] = system: Noggin (protein binding on small-molecule microarray); test: Noggin binders on small-molecule microarray, primary screen, biochemical, 635/667 nm fluorescence (AID 1095); details: 635 nm fluorescence, higher = more signal;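 also: score merges 667 nm feature fluorescence with signal to noise over triplicate slides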
# [9] = molecular target: Neurogenic locus notch homolog protein 3 (Homo sapiens) (UniProt Q9UM47); test: NOTCH3 binders on small-molecule microarray, primary screen, biochemical, 635/667 nm fluorescence (AID 1096); details: NOTCH3 binding, 635 nm fluorescence, higher = more signal
# [10] = small-molecule microarray binders of probe aEGFR, primary screen, biochemical, biotinylated probe, 635/667 nm fluorescence (AID 1097); details: higher = more signal;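 also: probe is a biotinylated anti-EGFR antibody binding compounds printed on slides; score combines fluorescence near 667 nm and signal to noise of each spot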
# [11] = system: Plasmodium falciparum Sir2 (PF13_0152, Sir2A); test: pfSir2 binders on small-molecule microarrays, primary screen, biochemical, small-molecule microarray, 635 nm fluorescence (AID 1098); details: small-molecule microarray binding, fluorescence 635 nm; higher = more signal;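 also: score merges spot fluorescence intensity with its signal-to-noise ratio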
# [12] = small-molecule microarray binders of probe aDKK1, primary screen, biochemical, biotinylated probe, 635/667 nm fluorescence (AID 1099); details: higher = more signal;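 also: score merges 667nm spot fluorescence with signal to noise across triplicate slides; reference of the scale not given here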
# [13] = small-molecule microarray binders of probe aCHRDL2, primary screen, biochemical, biotinylated probe, 635/667 nm fluorescence (AID 1100); details: higher = more signal
# [14] = splicing luciferase reporter signal modulators, primary screen, spliceosome inhibition project, cell-based, HEK293, splice +/- reporter (AID 1101); details: luminescence, 24 h, higher = more signal, called active from +8 up or from −8 down;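 also: HEK293 cells carrying a splicing-competent luciferase reporter gene; test concentration not given here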
# [15] = molecular target: Fibroblast growth factor 10 (Homo sapiens) (UniProt O15520); test: FGF10 binders on small-molecule microarrays, primary screen, biochemical, small-molecule microarray, 635 nm fluorescence (AID 1102); details: FGF10 binding, fluorescence 635 nm, higher = more signal
# [16] = system: glycogen synthase kinase-3 (GSK3A per assay name; protocol says GSK3B); test: GSK3 binders on small-molecule microarrays, primary screen, biochemical, small-molecule microarray, 635 nm fluorescence, GSK3A (AID 1103); details: small-molecule microarray binding, fluorescence 635 nm; higher = more signal; also: the record names both GSK3A and GSK3B
# [17] = molecular target: Epidermal growth factor receptor (Homo sapiens) (UniProt P00533); test: EGFR binders on small-molecule microarrays, primary screen, biochemical, small-molecule microarray, 635 nm fluorescence (AID 1104); details: EGFR binding, higher = more signal;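 also: score merges 667 nm emission intensity with spot signal to noise over triplicate slides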
# [18] = molecular target: Follistatin-related protein 3 (Homo sapiens) (UniProt O95633); test: FSTL3 binders on small-molecule microarrays, primary screen, biochemical, small-molecule microarray, 635 nm fluorescence (AID 1105); details: FSTL3 binding, higher = more signal;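 also: score merges emission near 667 nm and signal to noise per printed spot across three slides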
# [19] = molecular target: Dickkopf-related protein 1 (Homo sapiens) (UniProt O94907); test: DKK1 binders on small-molecule microarrays, primary screen, biochemical, small-molecule microarray, 635 nm fluorescence scan (AID 1106); details: DKK1 binding, higher = more signal;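 also: score merges emission near 667 nm with signal to noise over three replicate slides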
# [20] = system: Inhibin beta A chain (activin A); test: INHBA (activin A) binders on microarrays, primary screen, biochemical, small-molecule microarray, 635 nm fluorescence scan (AID 1107); details: small-molecule microarray binding, higher = more signal;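 also: mouse activin A protein probed at 4.33 µg/mL on printed slides; score merges bound-protein fluorescence near 667 nm with spot signal-to-noise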
# Torsin-1A-interacting protein 2 (Homo sapiens), sequence (Q8NFQ8 whole entry, looked up): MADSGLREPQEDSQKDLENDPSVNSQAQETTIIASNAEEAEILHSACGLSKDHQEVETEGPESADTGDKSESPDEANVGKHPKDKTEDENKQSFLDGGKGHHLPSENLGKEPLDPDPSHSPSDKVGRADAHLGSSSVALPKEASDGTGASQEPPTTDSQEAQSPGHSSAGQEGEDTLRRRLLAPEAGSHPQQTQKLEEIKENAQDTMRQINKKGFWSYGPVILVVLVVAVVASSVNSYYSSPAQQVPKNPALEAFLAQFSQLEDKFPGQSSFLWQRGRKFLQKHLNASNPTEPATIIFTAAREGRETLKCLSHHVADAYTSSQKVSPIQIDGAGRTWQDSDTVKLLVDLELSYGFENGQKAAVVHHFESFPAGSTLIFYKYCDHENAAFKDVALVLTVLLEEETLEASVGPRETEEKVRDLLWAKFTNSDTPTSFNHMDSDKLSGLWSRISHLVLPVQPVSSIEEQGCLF
# Follistatin-related protein 3 (Homo sapiens), sequence (O95633 whole entry, looked up): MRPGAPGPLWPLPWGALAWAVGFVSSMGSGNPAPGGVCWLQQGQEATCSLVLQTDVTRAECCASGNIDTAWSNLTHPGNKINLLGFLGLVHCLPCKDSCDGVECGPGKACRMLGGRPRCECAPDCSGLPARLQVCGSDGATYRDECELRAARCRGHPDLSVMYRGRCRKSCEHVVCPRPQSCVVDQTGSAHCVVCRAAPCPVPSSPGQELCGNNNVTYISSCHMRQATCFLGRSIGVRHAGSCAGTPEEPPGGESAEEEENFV
# Fibroblast growth factor 10 (Homo sapiens), sequence (O15520 whole entry, looked up): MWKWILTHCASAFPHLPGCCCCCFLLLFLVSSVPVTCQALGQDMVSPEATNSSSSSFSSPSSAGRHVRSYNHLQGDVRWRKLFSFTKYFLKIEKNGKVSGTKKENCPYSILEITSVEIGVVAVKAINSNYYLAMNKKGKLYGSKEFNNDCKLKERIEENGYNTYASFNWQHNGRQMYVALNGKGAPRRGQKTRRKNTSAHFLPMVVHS
# Neurogenic locus notch homolog protein 3 (Homo sapiens), sequence (Q9UM47 whole entry, looked up): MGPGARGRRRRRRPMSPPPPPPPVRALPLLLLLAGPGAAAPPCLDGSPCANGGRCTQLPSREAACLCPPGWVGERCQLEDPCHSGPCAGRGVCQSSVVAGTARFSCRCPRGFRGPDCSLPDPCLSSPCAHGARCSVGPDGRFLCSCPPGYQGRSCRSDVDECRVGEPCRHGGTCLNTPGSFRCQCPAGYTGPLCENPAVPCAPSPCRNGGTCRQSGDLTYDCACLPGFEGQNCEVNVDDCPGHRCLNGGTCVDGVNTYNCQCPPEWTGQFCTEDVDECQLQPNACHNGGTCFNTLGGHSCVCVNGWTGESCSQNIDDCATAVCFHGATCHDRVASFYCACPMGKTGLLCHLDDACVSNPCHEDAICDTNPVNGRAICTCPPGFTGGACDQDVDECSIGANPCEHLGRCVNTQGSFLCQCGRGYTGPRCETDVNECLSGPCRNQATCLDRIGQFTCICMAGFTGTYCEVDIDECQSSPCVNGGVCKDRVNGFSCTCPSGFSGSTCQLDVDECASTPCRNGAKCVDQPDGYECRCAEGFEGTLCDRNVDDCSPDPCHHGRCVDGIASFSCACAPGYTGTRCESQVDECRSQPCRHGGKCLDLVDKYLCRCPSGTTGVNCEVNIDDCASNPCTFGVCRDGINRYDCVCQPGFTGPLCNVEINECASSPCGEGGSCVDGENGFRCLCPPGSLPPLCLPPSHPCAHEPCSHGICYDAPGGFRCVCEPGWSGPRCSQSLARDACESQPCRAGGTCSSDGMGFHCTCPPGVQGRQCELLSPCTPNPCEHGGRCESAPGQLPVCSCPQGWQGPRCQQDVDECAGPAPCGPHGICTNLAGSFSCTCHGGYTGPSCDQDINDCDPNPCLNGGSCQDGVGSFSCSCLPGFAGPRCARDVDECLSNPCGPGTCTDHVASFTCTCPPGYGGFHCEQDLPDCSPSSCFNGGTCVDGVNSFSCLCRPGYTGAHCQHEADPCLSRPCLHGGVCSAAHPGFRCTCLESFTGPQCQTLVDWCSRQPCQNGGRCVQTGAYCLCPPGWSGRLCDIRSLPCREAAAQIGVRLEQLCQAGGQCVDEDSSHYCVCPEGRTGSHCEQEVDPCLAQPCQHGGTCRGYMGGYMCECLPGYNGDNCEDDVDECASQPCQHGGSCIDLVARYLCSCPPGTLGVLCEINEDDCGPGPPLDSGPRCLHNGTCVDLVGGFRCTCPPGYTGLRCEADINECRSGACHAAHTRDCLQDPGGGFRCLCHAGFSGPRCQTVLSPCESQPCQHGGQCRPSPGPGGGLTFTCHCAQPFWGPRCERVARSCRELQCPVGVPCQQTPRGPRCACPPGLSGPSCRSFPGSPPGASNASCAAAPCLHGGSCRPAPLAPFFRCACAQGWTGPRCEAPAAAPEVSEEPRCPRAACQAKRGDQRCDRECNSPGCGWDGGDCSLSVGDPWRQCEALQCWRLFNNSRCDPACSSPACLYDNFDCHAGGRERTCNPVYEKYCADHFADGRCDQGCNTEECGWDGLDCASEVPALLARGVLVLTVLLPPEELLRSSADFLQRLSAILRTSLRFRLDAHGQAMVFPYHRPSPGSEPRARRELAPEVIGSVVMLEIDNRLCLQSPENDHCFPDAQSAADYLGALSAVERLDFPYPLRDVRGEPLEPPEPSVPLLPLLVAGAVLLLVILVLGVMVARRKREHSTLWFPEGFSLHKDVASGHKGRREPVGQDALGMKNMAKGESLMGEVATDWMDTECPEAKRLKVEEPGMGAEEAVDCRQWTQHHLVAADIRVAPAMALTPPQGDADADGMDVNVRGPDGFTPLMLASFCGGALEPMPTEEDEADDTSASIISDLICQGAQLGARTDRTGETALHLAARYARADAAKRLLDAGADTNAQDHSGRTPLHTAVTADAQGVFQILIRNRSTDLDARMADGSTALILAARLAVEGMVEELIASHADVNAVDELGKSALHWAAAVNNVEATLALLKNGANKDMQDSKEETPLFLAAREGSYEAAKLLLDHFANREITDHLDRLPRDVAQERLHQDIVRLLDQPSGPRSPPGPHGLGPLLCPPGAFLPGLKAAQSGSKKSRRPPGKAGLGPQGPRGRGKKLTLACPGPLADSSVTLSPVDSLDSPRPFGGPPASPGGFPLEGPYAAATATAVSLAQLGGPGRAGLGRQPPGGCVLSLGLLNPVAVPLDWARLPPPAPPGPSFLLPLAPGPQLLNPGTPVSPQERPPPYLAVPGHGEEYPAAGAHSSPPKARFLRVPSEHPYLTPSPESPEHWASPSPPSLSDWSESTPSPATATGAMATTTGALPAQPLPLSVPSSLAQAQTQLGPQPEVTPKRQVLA
# Epidermal growth factor receptor (Homo sapiens), sequence (P00533 whole entry, looked up): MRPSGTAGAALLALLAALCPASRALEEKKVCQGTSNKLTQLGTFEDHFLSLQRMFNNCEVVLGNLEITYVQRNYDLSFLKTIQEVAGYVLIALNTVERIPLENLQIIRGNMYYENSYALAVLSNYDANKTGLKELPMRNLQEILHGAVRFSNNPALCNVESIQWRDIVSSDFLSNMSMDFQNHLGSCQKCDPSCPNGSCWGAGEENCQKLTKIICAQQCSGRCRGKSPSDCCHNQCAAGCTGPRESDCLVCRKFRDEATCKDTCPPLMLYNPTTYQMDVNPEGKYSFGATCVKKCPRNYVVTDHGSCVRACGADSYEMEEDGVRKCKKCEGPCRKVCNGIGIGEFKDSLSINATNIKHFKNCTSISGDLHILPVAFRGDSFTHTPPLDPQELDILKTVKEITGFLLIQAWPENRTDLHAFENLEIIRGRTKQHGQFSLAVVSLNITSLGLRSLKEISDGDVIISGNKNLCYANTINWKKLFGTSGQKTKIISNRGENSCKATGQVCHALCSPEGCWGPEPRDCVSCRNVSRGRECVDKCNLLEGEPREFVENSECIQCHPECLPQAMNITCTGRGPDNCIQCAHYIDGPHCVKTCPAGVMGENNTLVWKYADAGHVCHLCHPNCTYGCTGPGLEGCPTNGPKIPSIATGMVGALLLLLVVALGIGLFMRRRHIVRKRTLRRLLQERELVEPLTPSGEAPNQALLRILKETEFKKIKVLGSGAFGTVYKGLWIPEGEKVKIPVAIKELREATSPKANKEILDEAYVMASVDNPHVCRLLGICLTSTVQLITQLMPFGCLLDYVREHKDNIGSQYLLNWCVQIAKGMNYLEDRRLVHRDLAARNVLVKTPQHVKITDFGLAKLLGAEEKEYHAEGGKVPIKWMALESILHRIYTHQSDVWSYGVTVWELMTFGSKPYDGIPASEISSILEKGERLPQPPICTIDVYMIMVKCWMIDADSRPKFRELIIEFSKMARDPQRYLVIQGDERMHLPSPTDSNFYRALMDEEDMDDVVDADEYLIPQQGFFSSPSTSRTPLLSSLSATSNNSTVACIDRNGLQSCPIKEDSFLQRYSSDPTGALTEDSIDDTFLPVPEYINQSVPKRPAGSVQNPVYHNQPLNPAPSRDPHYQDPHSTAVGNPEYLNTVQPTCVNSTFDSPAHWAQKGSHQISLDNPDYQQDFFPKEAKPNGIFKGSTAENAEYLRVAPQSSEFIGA
# Dickkopf-related protein 1 (Homo sapiens), sequence (O94907 whole entry, looked up): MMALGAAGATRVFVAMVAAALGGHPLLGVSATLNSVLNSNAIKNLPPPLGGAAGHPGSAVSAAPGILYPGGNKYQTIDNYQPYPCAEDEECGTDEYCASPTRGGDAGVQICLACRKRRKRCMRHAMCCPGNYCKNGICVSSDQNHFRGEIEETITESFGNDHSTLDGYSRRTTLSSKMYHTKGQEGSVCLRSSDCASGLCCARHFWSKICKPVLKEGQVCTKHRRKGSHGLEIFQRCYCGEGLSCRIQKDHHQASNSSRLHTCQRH
Compound,composite z-score [1],z-score [2],z-score [3],z-score [4],composite z-score [5],z-score [6],composite z-score [7],composite z-score [8],composite z-score [9],composite z-score [10],composite z-score [11],composite z-score [12],composite z-score [13],z-score [14],composite z-score [15],composite z-score [16],composite z-score [17],composite z-score [18],composite z-score [19],composite z-score [20]
COCCOC(=O)N1C(=O)[C@@]2(c3ccccc31)[C@H](c1ccc(O)cc1)N1[C@H](c3ccccc3)[C@H](c3ccccc3)OC(=O)[C@H]1[C@@H]2C(=O)NC[C@H](O)c1ccccc1,1.51,0.385 (inactive),-0.238 (inactive),2.73 (inactive),2.98,0.505 (inactive),-0.23,0.399,0.669,-0.165,1.12,-0.0866,-0.0184,-1.07 (inactive),0.12,0.191,-0.291,-0.195,-0.341,-0.202
O=C1O[C@H](c2ccccc2)[C@H](c2ccccc2)N2[C@H]1[C@@H](C(=O)N1CCN(c3ncccn3)CC1)[C@]1(C(=O)Nc3ccc(C#CC4=CCCCC4)cc31)[C@H]2c1ccc(O)cc1,1.54,1.92 (inactive),1.48 (inactive),2.97 (inactive),2.76,0.454 (inactive),-0.0313,0.555,0.79,0.0624,0.789,-0.0869,0.566,-0.725 (inactive),0.76,0.754,0.442,0.738,-0.0441,-0.0074
O=C1O[C@H](c2ccccc2)[C@H](c2ccccc2)N2[C@H]1[C@@H](C(=O)O)[C@]1(C(=O)Nc3ccc(C#CC4=CCCCC4)cc31)[C@H]2c1ccccc1OCCO,1.53,1.07 (inactive),1.1 (inactive),-1.55 (inactive),3.1,-0.273 (inactive),0.196,1.05,0.941,-0.313,1.49,-0.738,0.134,-0.246 (inactive),1.19,1.32,0.228,1.23,0.455,1.01
COc1ccc(CCN2C(=O)[C@@]3(c4ccc([N+](=O)[O-])cc4)CC(=O)N(C4CCCCC4)[C@@H]3c3ccc(CO)cc32)cc1,1.09,-1.82 (inactive),0.701 (inactive),-1.83 (inactive),0.479,0.483 (inactive),-0.0246,0.792,0.441,-0.1,0.582,0.274,0.181,-0.0884 (inactive),0.586,0.711,-0.267,1.2,1.48,0.889
CN(C)CCCC[C@@H]1NC(=O)[C@H]2C[C@@H](C(=O)NCCCCCNC(=O)CS)[C@@H](c3cccc(OCCO)c3)N2C1=O,1.18,-1.14 (inactive),-1.3 (inactive),-0.296 (inactive),2.79,-0.328 (inactive),0.0144,1.54,0.534,-0.136,1.12,-0.144,0.61,0.515 (inactive),0.305,0.894,0.227,0.65,0.459,-0.0899
COc1ccc([C@H]2C[C@H]3C(Br)=C[C@@H]2C(=O)[C@]32CO2)cc1,-0.431,0.29 (inactive),-3.66 (inactive),-0.417 (inactive),-0.807,1.7 (inactive),-0.0561,0.101,-0.282,-0.217,0.0371,-0.308,-0.193,-0.613 (inactive),-0.105,-0.515,0.427,0.202,1.03,1.52
C[C@@]1([C@@H](NC(=O)c2ccccc2)c2ccc(-c3ccccc3)cc2)C[C@H]1C1CCCCC1,-1.93,-0.0151 (inactive),0.443 (inactive),0.32 (inactive),0.429,-1.48 (inactive),0.527,-0.992,-1.42,0.247,-0.443,1.18,1.26,0.665 (inactive),-0.145,-0.82,-0.573,-0.503,-0.932,1.09
[N-]=[N+]=NCc1ccccc1[C@@H]1OC(c2ccc(OCCCO)cc2)=N[C@]1(CCS(=O)(=O)c1ccccc1)C(=O)NCc1ccccc1,1.55,0.182 (inactive),1.18 (inactive),3.49 (inactive),3.25,-0.382 (inactive),0.468,1.81,1.09,0.198,1.54,1.14,0.993,-0.392 (inactive),1.25,1.26,0.274,0.869,0.494,1.07
C=C(C)C1C(=C)CN([C@H](CO)c2ccccc2)C1=O (stereo not given in full),0.0584,-0.329 (inactive),-0.635 (inactive),-1.97 (inactive),1.62,-0.233 (inactive),-0.0757,0.245,0.0316,-0.18,1.35,-0.172,0.22,-0.622 (inactive),-0.0267,-0.599,-0.476,-0.0684,-0.153,1.36
CC(C)N1C(=O)[C@@]2(Cc3ccccc31)c1ccccc1C(=O)N(C1CCCCC1)[C@H]2c1ccc(CO)cc1,1.56,-0.0915 (inactive),-0.34 (inactive),-2.58 (inactive),2.01,-1.61 (inactive),-0.132,0.79,0.79,0.0117,1.15,-0.307,-0.194,0.0789 (inactive),0.206,0.856,0.507,1.17,0.788,0.899
